Compounds with a hit are over-represented: about 1.4% of the library has one in this group of screens.
RE007 growth inh = less growth of the S. pombe RE007 Vpr strain | S. pombe RE007 Vpr strain, BacTiter-Glo ATP luminescence, 24 h | Potency, µM (series often up to 92.2 µM), inactives show at the top dose activity change, negative = less growth, usual class: inhibitors | hit rate 0.21% among 360,000; active = well fitted falling curve with a large enough effect; inconclusive = small, poorly fitted or top-dose-only effect; inactive = no such curve, though single readings can be large or run the other way; note: nearly all actives have a fitted effect of over 50% in size
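Fission yeast RE007 carrying one integrated HIV-1 vpr copy, seeded at OD 0.01 in PMG+AL medium with 23 nL pinned compound. Grown 24 h at 30 degrees; viability read by BacTiter-Glo luminescence after 5 min.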
AmpC inh no detg = AmpC beta-lactamase inhibition without detergent | P00811 | hit rate 0.52% among 330,000 | AmpC nitrocefin hydrolysis, absorbance 480 nm, 0.0001% Triton | AID 485341 | Potency, µM (titrated, usually from 57.1 µM), without a hit: at the top dose activity change, negative = inhibition, usual class: inhibitors;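 note: plate controls were no compound for no effect and no enzyme for full effect; nearly all actives have a fitted effect of over 20% in size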
Target sequence (P00811 whole entry, looked up): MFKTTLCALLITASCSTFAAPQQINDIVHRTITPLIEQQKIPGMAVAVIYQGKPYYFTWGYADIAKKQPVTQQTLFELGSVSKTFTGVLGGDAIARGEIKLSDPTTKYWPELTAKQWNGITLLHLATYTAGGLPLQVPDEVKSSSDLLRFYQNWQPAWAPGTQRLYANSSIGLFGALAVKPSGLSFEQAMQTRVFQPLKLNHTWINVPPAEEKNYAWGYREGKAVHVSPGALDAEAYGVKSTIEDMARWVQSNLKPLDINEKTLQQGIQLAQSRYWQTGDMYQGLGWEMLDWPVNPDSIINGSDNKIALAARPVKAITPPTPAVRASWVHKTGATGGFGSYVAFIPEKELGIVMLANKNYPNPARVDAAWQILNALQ
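AmpC (5.3 nM in the dispensed reagent) in 20 mM phosphate pH 7.0 with 0.01% (detergent screen) or 0.0001% Triton X-100 was preincubated with compounds for 15 min at room temperature. Nitrocefin was then added from an 800 uM solution, and hydrolysis was followed at 480 nm.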
AmpC inh detg = AmpC beta-lactamase inhibition with detergent present. P00811. AmpC hydrolysis of nitrocefin, absorbance 480 nm, 0.01% Triton. Potency, µM (doses to about 114 µM), for inactives: top-dose activity change, negative = inhibition, usual class: inhibitors. hit rate 0.041% among 370,000. AID 485294;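 note: 0% = no-compound wells and -100% = no-enzyme wells; nearly all actives have a fitted effect of over 25% in size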
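AmpC (5.3 nM in the dispensed reagent) in 20 mM phosphate pH 7.0 with 0.01% (detergent screen) or 0.0001% Triton X-100 was preincubated with compounds for 15 min at room temperature. Nitrocefin was then added from an 800 uM solution, and hydrolysis was followed at 480 nm.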
LmPK inh = LmPK (Leishmania mexicana) enzyme inhibition; purified LmPK, Kinase-Glo ATP luminescence, 1 h; Potency, µM (top dose mostly 57.5 µM), inactives show at the top dose activity change, negative = inhibition, most hits filed as inhibitors; hit rate 0.37% among 290,000
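Screened at intermediate enzyme activity to detect both inhibitors and activators: LmPK at 0.1 nM, with a 0.5 nM enzyme column as activation reference. PEP 0.5 mM, ADP 0.1 mM; ATP detected by luminescence after 1 h.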
TbPYK inhibitor = inhibitors of Trypanosoma brucei pyruvate kinase. Q57TT1. TbPYK enzyme, Kinase-Glo Plus ATP luminescence, 45 min. Potency, µM (doses to about 76.8 µM), inactives show top-dose activity, negative = inhibition, actives largely listed as inhibitors. hit rate 0.12% among 410,000. AID 624173; note: nearly all actives have a fitted effect of over 50% in size
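Readout: single end-point luminescence (Kinase-Glo Plus, 10 min). Reaction conditions were TbPYK/substrate plus 130 uM ADP, 45 min at RT, pH 7.2 TEA buffer. No-enzyme wells served as controls, and data were normalized before concentration-response fitting.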
Giardia FBPA inh-1 = inhibitors of Giardia lamblia fructose-1,6-bisphosphate aldolase; A8B2U2; purified Giardia FBPA; Potency, µM (doses to about 59.6 µM), for inactives: at the top dose activity, negative = inhibition, most hits filed as inhibitors; hit rate 0.71% among 290,000; AID 2451; note: nearly all actives have a fitted effect of over 55% in size
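40 nM FBPA preincubated 10 min at RT with compound (up to 57.5 uM final), then substrate plus GAPDH/TPI/NAD/arsenate coupling and diaphorase/resazurin added. Fluorescence read after 20 min at RT, 525/598 nm.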
Giardia growth = Giardia lamblia growth inhibition. hit rate 5% among 1,500. Potency, µM (highest dose often 57.5 µM), without a hit: at the top dose activity change, negative = inhibition, usual class: inhibitors. Giardia lamblia trophozoite growth inhibition. shares compounds with Giardia FBPA inh-1;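 note: trophozoites exposed to compound for 48 h at 37 °C; nearly all actives have a fitted effect of over 70% in size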
Mammal cell tox = toxic to mammalian cells in Giardia aldolase counter-screen. Potency, µM (series often up to 57.5 µM), inactives show at the top dose viability change, negative = toxicity, usual class: inhibitors. shares compounds with Giardia FBPA inh-1. hit rate 4% among 1,500. mammalian cell viability counter-screen, qHTS. AID 2786;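 note: Chinese hamster ovary cells used as mammalian cytotoxicity surrogate; viability measured as cellular ATP by luminescence; compound exposure lasted 48 h before reading; nearly all actives have a fitted effect of over 60% in size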
Giardia FBPA inh-2 = confirmation of Giardia fructose-bisphosphate aldolase inhibitors; shares compounds with Giardia FBPA inh-1; purified Giardia aldolase enzyme activity, qHTS; Potency, µM (series often up to 57.5 µM), for inactives: at the highest dose activity change, negative = inhibition, most hits filed as inhibitors; hit rate 5% among 1,500; AID 2787; note: nearly all actives have a fitted effect of over 45% in size
Rabbit aldolase = rabbit FBP aldolase inhibition by Giardia aldolase hits; AID 2794; hit rate 4% among 1,500; Potency, µM (doses to about 57.5 µM), inactives show top-dose activity, negative = inhibition, most hits filed as inhibitors; Rabbit muscle FBPA enzyme inhibition, selectivity counter-screen; shares compounds with Giardia FBPA inh-1; note: nearly all actives have a fitted effect of over 60% in size
Target sequence (P00883 whole entry, looked up): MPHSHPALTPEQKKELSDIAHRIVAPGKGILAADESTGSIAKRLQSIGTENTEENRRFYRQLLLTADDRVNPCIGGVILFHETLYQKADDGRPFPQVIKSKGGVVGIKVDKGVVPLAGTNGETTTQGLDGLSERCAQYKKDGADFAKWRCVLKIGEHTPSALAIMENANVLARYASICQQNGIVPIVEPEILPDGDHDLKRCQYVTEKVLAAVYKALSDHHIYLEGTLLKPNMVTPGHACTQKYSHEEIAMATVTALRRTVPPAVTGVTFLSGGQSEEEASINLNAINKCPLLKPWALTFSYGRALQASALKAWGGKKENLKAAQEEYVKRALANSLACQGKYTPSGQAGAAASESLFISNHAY
GAPDH counter = counter-screen for Giardia aldolase inhibitors: GAPDH coupling enzyme; hit rate 6% among 1,500; shares compounds with Giardia FBPA inh-1; Potency, µM (titrated, usually from 57.5 µM), for inactives: at the top dose activity change, negative = inhibition, usual class: inhibitors; GAPDH coupling enzyme counterscreen, biochemical, qHTS; note: nearly all actives have a fitted effect of over 55% in size
* marks the source's active call; other numbers are inactive results; u = inconclusive; x = no result shown; [ ] = dose if it differs, or a comment. Unless noted, calls come from the whole dose curve; as a rule, active = well fitted curve in the direction sought with a large enough effect; inconclusive = small, poorly fitted or top-dose-only effect, or another doubt; inactive = no such curve, though single readings can be large; an effect the other way counts as inactive or inconclusive. Unless noted, % is set by controls: 0 for no effect and ±100 for the full control effect; potency is the fitted concentration of half-maximal effect.

SMILES | RE007 growth inh | AmpC inh no detg | AmpC inh detg | LmPK inh | TbPYK inhibitor | Giardia FBPA inh-1 | Giardia growth | Mammal cell tox | Giardia FBPA inh-2 | Rabbit aldolase | GAPDH counter
O=C1/C(=C/c2ccco2)SC(=S)N1c1cccnc1 | u | -36% | -4% | 5% | u | 8.9µM* | u | -5% | -14% | -1% | -3%
CCOc1ccc(N=Nc2c(C)[nH]n(-c3ccccc3)c2=O)cc1 | 14% | -37% | -17% | 9% | -3% | 7.9µM* | -5% | 1% | 1% | 4% | 8%
CCN(C(=O)c1c(C)oc2ncnc(N3CCCCC3)c12)c1cc(C)ccc1C | x | x | 0% | x | 1% | x | x | x | x | x | x
CCc1ccc(N(CC)C(=O)c2ccc3c(=O)n4c(nc3c2)CCCCC4)cc1 | x | x | 12% | x | -7% | x | x | x | x | x | x
COc1c(O)ccc(/C=C(\C#N)c2nc3ccccc3[nH]2)c1[N+](=O)[O-] | -3% | 1% | -1% | 2% | -2% | u | u | -14% | -24% | -15% | -16%
O=[N+]([O-])c1ccccc1/C=C/CN1CCSCC1 | 3% | -15% | u | -1% | 17% | 16µM* | u | 19% | -1% | 13% | -4%
Cc1cccc(NC(=O)CSc2cn(CC(=O)N3CCOCC3)c3ccccc23)c1C | x | x | 15% | x | 2% | x | x | x | x | x | x
Cc1ccc2c(CC(=O)Nc3c(C(=O)Nc4cccc(Cl)c4)oc4ccccc34)coc2c1C | x | x | -1% | x | 8% | x | x | x | x | x | x
CC1(C)CC/C(=C\c2ccc(Cl)cc2)C1(O)Cn1cncn1 (stereo not drawn) | x | x | x | x | -6%[157 µM] | x | x | x | x | x | x
O=C(Nc1cccnc1Cl)c1ccc(Cl)cc1 | 1% | -6% | 0% | -1% | 1% | -1% | x | x | x | x | x
O=C(Nc1ccc(N2CCOCC2)c2nonc12)C1CCCC1 | 7% | -7% | 2% | -1% | -20% | 0.5µM* | -24%[38.3 µM] | -4% | -17% | -5% | -24%
O=C(O)Cn1cnc2c(=S)nc[nH]c21 | 1% | 89% | 3% | 1% | u | 3.5µM* | -4%[38.3 µM] | -4% | -4% | -4% | -8%
CCN(C/C=C/C#CC(C)(C)C)Cc1cccc(OCc2cc(-c3ccsc3)cs2)c1 | x | x | x | x | x | -5% | x | x | x | x | x
Cc1nnc(SCc2nc(-c3ccc(Cl)cc3)no2)n1-c1ccc(F)cc1 | x | x | -8% | x | -10% | x | x | x | x | x | x
Oc1[nH]c2ccc(Br)cc2c1N=NC(=S)Nc1ccc(F)cc1 | 2% | -49% | 2% | -4% | -6% | 6% | x | x | x | x | x
CC(C)c1ccc(NC(=O)CSc2nc(=O)n(Cc3ccccn3)c3c2CCC3)cc1 | x | x | 6% | x | -4% | x | x | x | x | x | x
O=C(CSc1cccc2cccnc12)Nc1cc(C(=O)O)cc(C(=O)O)c1 | 3% | -10% | -12% | 0% | -13% | 25µM* | -1% | -5% | 8% | 12% | 18%
COc1ccccc1C(=O)OC(C)CN1CCN(C)CC1 (stereo not drawn) | -5% | -5% | 0% | -3% | 8% | 32µM* | -5%[10.4 µM] | 3% | 6% | 2% | -12%
CCNS(=O)(=O)c1ccc(NC(=O)Nc2ccccc2OC)cc1 | 15% | -21% | 2% | 4% | 4% | -3% | x | x | x | x | x
COc1ccccc1-c1cc2nc(C)c(CCC(=O)NCc3cccc(Cl)c3)c(C)n2n1 | x | x | -5% | x | 1% | x | x | x | x | x | x
O=C(N/N=C/c1cccnc1)c1cc(O)c(O)c(O)c1 | 0% | -19% | 0% | -7% | 3% | 10µM* | u | 6% | -25% | -20% | -8%
CCOc1ccc(OCCOCCN2CCCC2)cc1 | 2% | -14% | -4% | 0% | 6% | 28µM* | u | 9% | 9% | 20% | 0%
CCc1c(-c2ccccc2)nc2ccccc2c1C(=O)NCCc1ccccc1 | x | x | 2% | x | 0% | x | x | x | x | x | x
O=[N+]([O-])c1cc(F)c2cccnc2c1O | u | 9% | -7% | 2% | -13% | 20µM* | u | -19% | u | u | 32µM*
Cc1cc(NS(=O)(=O)c2ccc(NC(=O)c3cnc4sccn4c3=O)cc2)nc(C)n1 | 6% | -32% | 2% | 7% | -7% | 3% | x | x | x | x | x
Cn1nnc(NC(=S)NC(=O)c2cccs2)n1 | -4% | -44% | 0% | -2% | -13% | 2µM* | -8% | 4% | -1% | 7% | 7%

Screening data: PubChem, National Center for Advancing Translational Sciences (NCATS)
